± gives the standard deviation.

This assay relates to THP-1. The assay is described as follows: THP-1 cell loss relative to DMSO control; higher = more host cell loss (toxicity); extreme values may be limits of the assay. To be noted: 10 µM; 4 days; infection: M. tuberculosis H37Rv. The method, then: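 OICR kinase inhibitor library screened in duplicate at 10 uM against M. tuberculosis-infected THP-1 macrophages, 4 days at 37 C. THP-1 cell loss (cytotoxicity or loss of adherence) was quantified from Hoechst-stained nuclei counts by high-content imaging and normalised to the 1% DMSO control; 100 = complete loss of host cells.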
The molecule `COC(=O)[C@@]1(O)C[C@H]2O[C@]1(C)n1c3ccccc3c3c4c(c5c6ccccc6n2c5c31)C(=O)NC4` had a THP-1 cell loss of 100%.

`Cc1ccccc1-n1c(Cn2cnc3c(N)ncnc32)nc2cccc(C)c2c1=O` displayed a THP-1 cell loss of 5.83 ± 8.2%.

Molecule `O=c1[nH]c2ccc(Cl)cc2c(N[C@@H]2CN3CCC2CC3)c1-c1nc2ccccc2[nH]1` gave a THP-1 cell loss of 100%.

For `NC(=S)N/N=C/c1coc2ccccc2c1=O.[Cl][Cu][Cl]`, the THP-1 cell loss is 16.3 ± 5.1%.

As to `O=C1Nc2ccc3ncsc3c2/C1=C/c1cnc[nH]1` [Imidazolo-oxindole PKR inhibitor C16], the THP-1 cell loss came out at 100%.

Molecule `CCn1cnc2c(Nc3cccc(Cl)c3)nc(N[C@@H]3CCCC[C@@H]3N)nc21` showed a THP-1 cell loss of 100%.

With `Cc1n[nH]c2ccc(-c3cncc(OC[C@@H](N)Cc4c[nH]c5ccccc45)c3)cc12`, the THP-1 cell loss was found to be 100%.

Regarding `CN[C@@H]1C[C@H]2O[C@@](C)([C@@H]1OC)n1c3ccccc3c3c4c(c5c6ccccc6n2c5c31)C(=O)NC4` [Staurosporine], the THP-1 cell loss turned out to be 100%.

In turn, `O=C1NC(=O)c2c1c1c3ccccc3n3c1c1c2c2ccccc2n1[C@H]1CC[C@@H]3O1` had a THP-1 cell loss of 100%.

Regarding `COC[C@H]1OC(=O)c2coc3c2[C@@]1(C)C1=C(C3=O)[C@@H]2CCC(=O)[C@@]2(C)C[C@H]1OC(C)=O` [Wortmannin], the THP-1 cell loss was found to be 45.8 ± 7.5%.

As for `N#C/C(=C\c1ccc(O)c(O)c1)C(N)=S`, the THP-1 cell loss came to 11.5 ± 1.3%.

Take `CC(=O)c1c(O)c(C)c(O)c(Cc2c(O)c3c(c(C(=O)/C=C/c4ccccc4)c2O)OC(C)(C)C=C3)c1O` [Rottlerin]: the THP-1 cell loss was found to be 71.2 ± 41%.

The molecule `C/C(O)=C(\C#N)C(=O)Nc1cc(Br)ccc1Br` came in with a THP-1 cell loss of 4 ± 5.7%.

For `Cn1cc(C2=C(c3cn(C4CCN(Cc5ccccn5)CC4)c4ccccc34)C(=O)NC2=O)c2ccccc21` [Enzastaurin], the THP-1 cell loss was 52.5 ± 67%.

The molecule `COc1ccc2c(c1)/C(=C/c1cnc[nH]1)C(=O)N2` yielded a THP-1 cell loss of 53.2 ± 9.3%.

Consider `C[C@]12O[C@H](C[C@]1(O)CO)n1c3ccccc3c3c4c(c5c6ccccc6n2c5c31)CNC4=O` [Lestaurtinib], for which the THP-1 cell loss is 100%.

`COc1ccc2c(c[n+](C)c3c4cc5c(cc4ccc23)OCO5)c1OC` [Chelerythrine chloride] displayed a THP-1 cell loss of 100%.

Molecule `O=C1NC(=O)c2c1c1c3ccccc3[nH]c1c1[nH]c3ccccc3c21` [Arcyriaflavin A] had a THP-1 cell loss of 75.7 ± 34%.

These data come from the supplement of paper PMC7530171.
